Bioassay records deposited in PubChem BioAssay by National Center for Advancing Translational Sciences (NCATS).
A selection: hits, their analogues and other compounds. The true share with any hit is near 0.69%.
IL2 activator: activates IL-2 in a cell-based reporter assay; hit rate 0.065% among 360,000; activation, % (series mostly up to about 46 µM); IL-2 activation reporter assay, cell-based qHTS; stimulated with anti-CD3/CD4/CD28 beads; in transgenic mouse T cells; in the data active = activation above about 50%; inconclusive = mostly about 30% to 49%; note: 0% is about no effect
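Unstimulated transgenic mouse T cells preincubated 60 min with compound, then stimulated with anti-CD3/anti-CD4-coated beads plus anti-CD28 for 18 h at 37 degrees C. IL-2 response read as EGFP and DsRed fluorescence by plate cytometry.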
TCR act: activators of T cell receptors. 330,000 tested, under 10 active. AID 504894. primary human leukocytes, anti-CD3, IL-2 HTRF, 48 h. Potency, µM (top dose mostly 9.22 µM), inactives show at the top dose activation of IL-2 secretion, usual class: activators; note: % of control where 0% means no effect
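IL-2 release read by HTRF sandwich (Eu cryptate donor, d2 acceptor, 665 nm emission) after 48 hr exposure of primary human leukocytes to compound together with anti-CD3 beads in the absence of co-stimulatory signals.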
A-T KAP1 phos: potential ataxia-telangiectasia treatments restoring KAP-1 phosphorylation | Potency, µM (doses to about 57.5 µM), without a hit: at the top dose activation, actives largely listed as activators | hit rate 0.19% among 320,000 | F2112 A-T fibroblasts, KAP-1 phosphorylation AlphaLISA; neocarzinostatin DNA damage 30 min before lysis; note: potency is the fitted concentration of half-maximal effect; % of control where 0% means no effect; nearly all actives have a fitted effect of over 45% in size
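hTERT-immortalized A-T patient fibroblasts (F2112), 500 cells/well in OPTI-MEM, 1% FBS, got compounds for 60 min, then NCS for 30 min at 37C. Lysates were then assayed for phospho-KAP-1 by AlphaLISA (anti-pKAP1 donor, anti-KAP1 acceptor beads), 6 hr at 25C.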
a7 integrin act: integrin-mediated muscular dystrophy alleviation activation. alpha7betagal myoblasts, beta-gal FDG fluorescence, 48 h. Potency, µM (doses to about 38.3 µM), for inactives: top-dose activation, hits mostly activators. hit rate 0.064% among 350,000;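 note: potency is the fitted concentration of half-maximal effect; 100% = response of the positive control SU9516; nearly all actives have a fitted effect of over 60% in size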
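Alpha7betagal+/- myoblasts (passage 13) were plated 16-24 hr, then exposed to compounds (1:260 dilution of DMSO stock) for 48 hours at 37C. After MPER lysis, β-galactosidase reporter activity was read as FDG fluorescence (ex 480/em 540) after 30 minutes.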
PKM2 act: PKM2 (human) enzyme activation; P14618; purified PKM2, Kinase-Glo ATP luminescence, activation; response scale: 0% is enzyme alone, no compound; Potency, µM (highest dose often 57.5 µM), inactives show top-dose activation, actives largely listed as activators; hit rate 0.34% among 260,000; AID 1631; note: potency is the fitted concentration of half-maximal effect; % is set by controls: 0 for no effect and ±100 for the full control effect; nearly all actives have a fitted effect of over 55% in size
Target sequence (P14618 whole entry, looked up): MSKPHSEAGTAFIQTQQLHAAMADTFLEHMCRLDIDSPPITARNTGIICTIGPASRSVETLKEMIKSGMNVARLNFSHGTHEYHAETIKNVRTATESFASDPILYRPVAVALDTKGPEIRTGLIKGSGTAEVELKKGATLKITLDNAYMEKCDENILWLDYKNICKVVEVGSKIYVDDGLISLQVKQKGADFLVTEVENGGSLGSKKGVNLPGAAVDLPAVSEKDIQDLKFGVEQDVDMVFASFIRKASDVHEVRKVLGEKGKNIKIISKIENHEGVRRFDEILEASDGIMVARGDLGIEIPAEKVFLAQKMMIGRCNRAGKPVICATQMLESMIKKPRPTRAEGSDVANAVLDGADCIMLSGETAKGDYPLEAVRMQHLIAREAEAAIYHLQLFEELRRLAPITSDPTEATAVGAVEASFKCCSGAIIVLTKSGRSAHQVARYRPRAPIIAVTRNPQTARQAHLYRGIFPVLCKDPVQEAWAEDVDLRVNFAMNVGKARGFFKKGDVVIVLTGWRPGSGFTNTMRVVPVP
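Purified hPK-M2 (>95% pure) converted ADP (0.1 mM final) to ATP with 0.5 mM PEP in 50 mM imidazole pH7.2, KCl, MgCl2, Tween 20, BSA; 1 h at room temperature. ATP detected by Kinase-Glo luminescence.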
Tb PFK block: inhibitors of T. brucei phosphofructokinase; T. brucei PFK, ADP-Glo luminescence; O15648; Potency, µM (doses to about 57.5 µM), inactives show top-dose activity, negative = inhibition, usual class: inhibitors; AID 485367; hit rate 0.17% among 330,000;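 note: potency is the fitted concentration of half-maximal effect; 0% = uninhibited 1x PFK enzyme wells and -100% = no-enzyme wells; nearly all actives have a fitted effect of over 60% in size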
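In TEA buffer at pH 8.0 with 5 mM MgCl2, enzyme (1.25 nM) converted F6P (0.5 mM) and ATP (0.1 mM) for 45 min at room temperature. ADP product was read by luciferase luminescence.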
* marks the source's active call; other numbers are inactive results; ? = inconclusive; nt = not tested or not shown; [ ] = dose if it differs, or a comment. Unless noted, calls come from the whole dose curve; as a rule, active = well fitted curve in the direction sought with a large enough effect; inconclusive = small, poorly fitted or top-dose-only effect, or another doubt; inactive = no such curve, though single readings can be large; an effect the other way counts as inactive or inconclusive.

SMILES	IL2 activator	TCR act	A-T KAP1 phos	a7 integrin act	PKM2 act	Tb PFK block
N#C/C(=C\c1ccc(-c2ccccc2)cc1)c1nc(-c2ccco2)cs1	79*	-1%[46.1 µM]	3%	18%	-1%	-1%
Cc1nc(-c2ccc(S(=O)(=O)Nc3cccc(Cl)c3)cc2)co1	-1	-2%	-2%	6%	7.9µM*	0%
C[C@@H](C(=O)Cc1ccc2ccccc2c1)[C@@H]1C[C@@]1(C)[C@@H](NP(=O)(c1ccccc1)c1ccccc1)c1ccccc1	nt	nt	nt	nt	-1%	nt
Cc1cccc(NC(=O)c2ccccc2NC(=O)C2CCCCC2)c1C	-2	7%	1%	-1%	28µM*	-1%
Cc1ccc(Cn2ncn3c(cc4ccccc43)c2=O)cc1	2	3%	0%	0%	3%	-1%
Cc1cccn2c(=O)cc(CSc3nnc(NC(=O)COc4ccccc4)s3)nc12	nt	nt	-1%	nt	nt	-2%
C[C@H]1Cc2c(COc3ccccc3)nc3c(c2CO1)CN(S(=O)(=O)c1ccc2c(c1)OCCN2C)CC3	nt	nt	nt	nt	-1%[11.5 µM]	nt
CCCCc1nc2c(c3c1C[C@H](C)OC3)CN(C(=O)Cc1cccs1)CC2	nt	nt	nt	nt	-8%[11.5 µM]	nt
CC(=O)CCc1oc2c([N+](=O)[O-])cccc2c1-c1ccc(C)o1	-1	-5%	7%	?	10µM*	-4%
Cc1cccc(NC(=O)/C(C#N)=C/c2ccc(F)cc2)n1	1	-2%	0.71µM*	1%	nt	0%
Cc1cc(C2=NNC(=Nc3ccc(S(=O)(=O)N4CCOCC4)cc3)SC2)c(C)n1C	1	4%	32µM*	-5%	?	2%
COC(=O)c1ccc(C(NC(=O)OCc2ccccc2)/C(=C/[C@@H](C)C(=O)NCCc2c[nH]c3ccccc23)c2cccnc2)cc1 (some centres not stated)	nt	nt	nt	nt	-5%	nt
CN(C)C(=O)c1cc(C(=O)c2ccccc2Br)c[nH]1	1	0%	0%	-32%	nt	3%
CC(=O)c1ccc(-n2nnnc2SCC(=O)NC2CCCCC2)cc1	0	-1%	1%	-20%	0%	-6%
COc1ccc2cc(S(=O)(=O)c3ccccc3)c(=O)oc2c1	0	1%	-5%	4%	5µM*	0%
O=S(=O)([N-]c1nc2ccccc2nc1-n1cc[n+](Cc2ccccc2)c1)c1ccc(Cl)cc1	-5	1%	20µM*	11%	4%	1%
Cc1ccc(Cn2ncc3c(N4CCCC4)ncnc32)cc1	0	2%	0%	13%	13µM*	-3%
Cc1cccc(NC(=O)CSc2nc(-c3ccco3)nc3cc(=O)[nH]n23)c1	nt	nt	2%	nt	nt	-7%
COCCOC(=O)c1[nH]c2c(c1C)C(=O)CC(c1ccco1)C2 (configuration not stated)	-3	-5%	-1%	-2%	?	?
CCC(C)Sc1cccc(-c2nc3ccc(Cl)cn3c2NCc2ccccc2)c1 (configuration not stated)	0	-1%	20µM*	5%	nt	-11%
COc1ccc(OCCN2CCN(C(=O)c3ccc(OC)c(OC)c3)CC2)cc1	0	-2%	6%	15%	nt	6%
CC(C)NS(=O)(=O)c1ccc(OCC(=O)Nc2ccc(F)cc2)cc1	0	-4%	1%	8%	4%	-2%
Cc1cc(NS(=O)(=O)c2ccccc2)cc(Cl)c1O	0	-4%	2%	-6%	16µM*	-2%
CCCC[C@@H]1C[C@H]1C(NC(=O)c1ccccc1)c1ccc(C(F)(F)F)cc1 (some centres not stated)	nt	nt	nt	nt	-5%	nt
Cn1c(=O)c2cc(S(=O)(=O)Nc3cccc(F)c3)ccc2n(C)c1=O	1	-2%	nt	26%	5µM*	1%
O=C1NC(=O)c2cc(Br)cc3cccc1c23	-1	-5%	0%	5%	5%	1%
Cc1ccc(S(=O)(=O)/N=c2\sccn2C)cc1	-4	-6%	0%	3%	18µM*	-6%
